Measured values: PubChem BioAssay AID602377 (National Center for Advancing Translational Sciences (NCATS), 2012)
Calls of active or inactive are those of the source. The call rests on the fitted dose curve; in most records, active means well fitted activation curve with a large enough effect; inactive means flat fitted curve, though single readings scatter.

What follows are compounds tested against Pyruvate kinase PKM (Homo sapiens) (UniProt P14618) (assay: qHTS for Activators of Human Muscle Isoform Pyruvate Kinase: Extended Characterization Using A Lactate Dehydrogenase (LDH) Assay). Details: purified hPK-M2, LDH-coupled NADH fluorescence kinetic.
Pyruvate kinase PKM (Homo sapiens), sequence (P14618 whole entry, looked up, canonical isoform): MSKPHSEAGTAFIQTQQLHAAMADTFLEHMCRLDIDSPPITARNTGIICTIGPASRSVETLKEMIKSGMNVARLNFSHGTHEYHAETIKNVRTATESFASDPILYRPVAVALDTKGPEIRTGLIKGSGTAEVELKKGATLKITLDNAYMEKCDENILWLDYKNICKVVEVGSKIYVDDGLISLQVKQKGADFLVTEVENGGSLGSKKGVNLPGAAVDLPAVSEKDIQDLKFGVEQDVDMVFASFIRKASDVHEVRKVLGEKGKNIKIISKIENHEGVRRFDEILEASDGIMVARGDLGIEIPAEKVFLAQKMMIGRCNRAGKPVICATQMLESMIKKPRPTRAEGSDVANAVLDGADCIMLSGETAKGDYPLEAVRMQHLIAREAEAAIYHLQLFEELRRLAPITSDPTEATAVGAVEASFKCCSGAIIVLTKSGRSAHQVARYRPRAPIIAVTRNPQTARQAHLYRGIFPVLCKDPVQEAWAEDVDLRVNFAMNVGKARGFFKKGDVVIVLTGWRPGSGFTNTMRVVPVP
From the text: Human pyruvate kinase muscle 2 (hPK-M2)enzyme was supplied as a highly purified (>95% pure) preparation from Harvard Medical School and a secondary assay was used to evaluate compounds. This assay couples the formation of pyruvate from hPK-M2 using lactate dehydrogenase (LDH) and NADH. The depletion of NADH is followed in a fluorescent-based kinetic assay that follows the formation of pyruvate to lactate, as catalyzed LDH (described by Hannaert et al., 2002)1 Pyruvate kinase substrates, PEP and ADP, were present in the assay at 0.1 mM and 4 mM respectively. In this kinetic assay initial rates were determined by following the fluorescence of NADH depletion. NIH Chemical Genomics Center [NCGC] NIH Molecular Libraries Probe Centers Network [MLPCN] MLPCN Grant: MH085679 Assay Submitter (PI): Matthew G. Vander Heiden, Harvard Medical School
Three uL of substrate mix (final concentration, 50 mM Tris-Cl pH 8.0, 200 mM KCl, 15 mM MgCl2, 0.1 mM PEP, 4.0 mM ADP, and 0.2 mM NADH) was dispensed into black-solid 1536 well plates. 23 nL of compounds were delivered by a pin tool and 1 uL of enzyme mix (final concentrations, 10 nM hPK-M2 and 1 uM of LDH) was added. Plates were immediately placed in ViewLux (Perkin Elmer) and NADH fluorescence was determined at 30 second exposure intervals for between 3 and 6 minutes. Data were normalized to the uninhibited and EC100 activation using known activators such as fructose-bis-phosphate.

Potency, active:
Cc1cc2c(s1)c1cnn(Cc3ccc(F)cc3F)c(=O)c1n2C 224 nM, Cc1cc2c(s1)c1cnn(Cc3c(Cl)ccc(C)c3F)c(=O)c1n2C 562 nM, Cc1cc2c(s1)c1cnn(Cc3cc(F)ccc3F)c(=O)c1n2C 447 nM, COc1cccc(Cn2ncc3c4sc(S(C)=O)cc4n(C)c3c2=O)c1 (stereo not given) 146 nM, Cc1cc2c(s1)c1cnn(Cc3cc(F)c(F)cc3F)c(=O)c1n2C 398 nM
